Experimental data taken from PubChem BioAssay AID1159580 (chemical genetic matrix, 2015).
Screen size: about 5,500 compounds; about 2,000 (36%) were called active. Not shown: some 18% with an inconclusive outcome. Rule as the data show it: active = normalized growth mostly below about 0.91 (no sharp cut-off); inconclusive = no clear call, values can overlap the other calls; inactive = mostly above about 0.92. Some of the results follow.

Assay: chemical genetic growth profiling, strain panel (AID 1159580);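 also: tested at 20 µM; growth read once vehicle control cultures reached saturation at 30 °C; 1 = growth at the plate median or of vehicle wells; lower values mean less growth of the strain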
Details: growth OD

Measured: normalized growth

O=C(OC1Cc2c(O)cc(O)cc2OC1c1cc(O)c(O)c(O)c1-c1c(C2Oc3cc(O)cc(O)c3CC2OC(=O)c2cc(O)c(O)c(O)c2)cc(O)c(O)c1O)c1cc(O)c(O)c(O)c1 (stereo not given)
active: S. cerevisiae deletion strains, locus YLR262C, strain YPT6 (second series), stronger effect = lower value 0.766 | S. cerevisiae deletion strains, locus YLR357W, strain rsc2, stronger effect = lower value 0.807 | S. cerevisiae deletion strains, locus YMR058W, strain fet3, stronger effect = lower value 0.338 | S. cerevisiae deletion strains, locus YMR231W, strain pep5, stronger effect = lower value 0.762 | S. cerevisiae deletion strains, locus YNL209W, strain ssb2, stronger effect = lower value 0.735 | S. cerevisiae deletion strains, locus YOR106W, strain vam3, stronger effect = lower value 0.648 | S. cerevisiae deletion strains, locus YPL051W, strain arl3, stronger effect = lower value 0.82
inactive: S. cerevisiae deletion strains, locus YJL187C, strain SWE1 (second series), stronger effect = lower value 1.01 | S. cerevisiae deletion strains, locus YJR043C, strain POL32, stronger effect = lower value 1.06 | S. cerevisiae deletion strains, locus YKL009W, strain mrt4, stronger effect = lower value 0.953 | S. cerevisiae deletion strains, locus YKL068W, stronger effect = lower value 1 | S. cerevisiae deletion strains, locus YKL085W, strain MDH1 (second series), stronger effect = lower value 0.991 | S. cerevisiae deletion strains, locus YKL085W, strain MDH1, stronger effect = lower value 0.991 | S. cerevisiae deletion strains, locus YKL160W, strain elf1, stronger effect = lower value 1 | S. cerevisiae deletion strains, locus YKL190W, strain CNB1, stronger effect = lower value 1 | S. cerevisiae deletion strains, locus YKR001C, strain vps1, stronger effect = lower value 0.961 | S. cerevisiae deletion strains, locus YKR026C, strain gcn3, stronger effect = lower value 1.02 | S. cerevisiae deletion strains, locus YKR091W, strain srl3, stronger effect = lower value 1.02 | S. cerevisiae deletion strains, locus YLL001W, strain dnm1, stronger effect = lower value 1.02 | S. cerevisiae deletion strains, locus YLL026W, stronger effect = lower value 1.02 | S. cerevisiae deletion strains, locus YLL041C, strain sdh2, stronger effect = lower value 1 | S. cerevisiae deletion strains, locus YLR027C, strain aat2, stronger effect = lower value 1.01 | S. cerevisiae deletion strains, locus YLR039C, strain RIC1, stronger effect = lower value 1.04 | S. cerevisiae deletion strains, locus YLR058C, strain SHM2, stronger effect = lower value 1.01 | S. cerevisiae deletion strains, locus YLR102C, strain apc9, stronger effect = lower value 0.988 | S. cerevisiae deletion strains, locus YLR221C, strain rsa3, stronger effect = lower value 0.995 | S. cerevisiae deletion strains, locus YLR258W, strain gsy2, stronger effect = lower value 0.993 | S. cerevisiae deletion strains, locus YLR262C, strain YPT6, stronger effect = lower value 0.99 | S. cerevisiae deletion strains, locus YLR268W, strain sec22, stronger effect = lower value 0.993 | S. cerevisiae deletion strains, locus YLR320W, strain mms22, stronger effect = lower value 0.981 | S. cerevisiae deletion strains, locus YLR330W, strain CHS5, stronger effect = lower value 0.993 | S. cerevisiae deletion strains, locus YLR342W, strain FKS1 (second series), stronger effect = lower value 1.1 | S. cerevisiae deletion strains, locus YLR342W, strain FKS1, stronger effect = lower value 0.98 | S. cerevisiae deletion strains, locus YLR370C, strain arc18, stronger effect = lower value 1.01 | S. cerevisiae deletion strains, locus YLR371W, strain rom2, stronger effect = lower value 0.979 | S. cerevisiae deletion strains, locus YLR384C, strain iki3, stronger effect = lower value 1 | S. cerevisiae deletion strains, locus YLR418C, strain cdc73, stronger effect = lower value 0.931 | S. cerevisiae deletion strains, locus YML016C, strain PPZ1, stronger effect = lower value 1.03 | S. cerevisiae deletion strains, locus YML032C, strain rad52, stronger effect = lower value 0.99 | S. cerevisiae deletion strains, locus YML120C, strain ndi1, stronger effect = lower value 1 | S. cerevisiae deletion strains, locus YML124C, strain tub3, stronger effect = lower value 0.992 | S. cerevisiae deletion strains, locus YMR078C, strain ctf18, stronger effect = lower value 0.981 | S. cerevisiae deletion strains, locus YMR125W, strain sto1, stronger effect = lower value 1.04 | S. cerevisiae deletion strains, locus YMR129W, stronger effect = lower value 1.02 | S. cerevisiae deletion strains, locus YMR205C, strain PFK2, stronger effect = lower value 0.974 | S. cerevisiae deletion strains, locus YMR223W, strain ubp8, stronger effect = lower value 0.995 | S. cerevisiae deletion strains, locus YMR307W, strain GAS1, stronger effect = lower value 1.08 | S. cerevisiae deletion strains, locus YNL067W, strain RPL9B, stronger effect = lower value 0.984 | S. cerevisiae deletion strains, locus YNL071W, strain lat1, stronger effect = lower value 1.02 | S. cerevisiae deletion strains, locus YNL153C, strain GIM3, stronger effect = lower value 1 | S. cerevisiae deletion strains, locus YNL233W, strain BNI4, stronger effect = lower value 0.964 | S. cerevisiae deletion strains, locus YNL248C, strain rpa49, stronger effect = lower value 1.01 | S. cerevisiae deletion strains, locus YNL250W, strain rad50, stronger effect = lower value 0.968 | S. cerevisiae deletion strains, locus YNL271C, strain bni1, stronger effect = lower value 0.964 | S. cerevisiae deletion strains, locus YNL298W, strain CLA4, stronger effect = lower value 0.979 | S. cerevisiae deletion strains, locus YNL307C, strain MCK1, stronger effect = lower value 0.979 | S. cerevisiae deletion strains, locus YNL322C, strain KRE1 (second series), stronger effect = lower value 1.05 | S. cerevisiae deletion strains, locus YNL322C, strain KRE1, stronger effect = lower value 0.998 | S. cerevisiae deletion strains, locus YNR049C, strain mso1, stronger effect = lower value 1.02 | S. cerevisiae deletion strains, locus YNR052C, strain pop2, stronger effect = lower value 0.969 | S. cerevisiae deletion strains, locus YOL006C, strain TOP1, stronger effect = lower value 0.885 | S. cerevisiae deletion strains, locus YOL012C, strain htz1 1.2 | S. cerevisiae deletion strains, locus YOL147C, strain pex11, stronger effect = lower value 0.987 | S. cerevisiae deletion strains, locus YOR001W, strain rrp6, stronger effect = lower value 0.997 | S. cerevisiae deletion strains, locus YOR061W, strain CKA2, stronger effect = lower value 1.03 | S. cerevisiae deletion strains, locus YOR069W, strain VPS5, stronger effect = lower value 1.02 | S. cerevisiae deletion strains, locus YOR070C, strain gyp1, stronger effect = lower value 0.975 | S. cerevisiae deletion strains, locus YOR080W, strain dia2, stronger effect = lower value 1.02 | S. cerevisiae deletion strains, locus YOR083W, strain WHI5, stronger effect = lower value 0.976 | S. cerevisiae deletion strains, locus YOR136W, strain idh2, stronger effect = lower value 0.972 | S. cerevisiae deletion strains, locus YOR144C, strain elg1, stronger effect = lower value 0.999 | S. cerevisiae deletion strains, locus YOR184W, strain ser1, stronger effect = lower value 0.982 | S. cerevisiae deletion strains, locus YOR265W, strain rbl2, stronger effect = lower value 0.984 | S. cerevisiae deletion strains, locus YOR270C, strain vph1, stronger effect = lower value 0.835 | S. cerevisiae deletion strains, locus YOR290C, strain snf2, stronger effect = lower value 0.985 | S. cerevisiae deletion strains, locus YOR316C, strain cot1, stronger effect = lower value 1 | S. cerevisiae deletion strains, locus YPL078C, strain atp4, stronger effect = lower value 1.01 | S. cerevisiae deletion strains, locus YPL106C, strain sse1, stronger effect = lower value 0.893 | S. cerevisiae deletion strains, locus YPL240C, strain hsp82, stronger effect = lower value 1.02 | S. cerevisiae deletion strains, locus YPR119W, strain clb2, stronger effect = lower value 0.999 | S. cerevisiae deletion strains, locus YPR141C, strain kar3, stronger effect = lower value 0.964 | S. cerevisiae deletion strains, locus YPR163C, strain tif3, stronger effect = lower value 0.987 | S. cerevisiae deletion strains, locus YPR167C, strain met16, stronger effect = lower value 0.986 | S. cerevisiae deletion strains, strain wtn01, stronger effect = lower value 0.994 | S. cerevisiae strains, strain wild type, stronger effect = lower value 1.01
